The results in this text go back to PubChem BioAssay AID1347420 (Sanford-Burnham Center for Chemical Genomics, 2020).

Out of some 1,300 compounds screened, about 980 (75%) were called active. Inconclusive results (about 4%) are left out. The list shows a part of the results. A number with no mark means an inactive call.

This assay deals with Sulfhydryl oxidase 1 (Homo sapiens) (UniProt O00391). Put plainly: inhibition of human sulfhydryl oxidase QSOX1 – biochemical, HyperBlu H2O2 luminescence, HTS, primary screen (AID 1347420). Further: values above 100% were filed as inconclusive. To be noted: recombinant QSOX1, HyperBlu H2O2 luminescence; at 12.5 µM; stronger effect = higher value; active = any value above zero.
Sequence of Sulfhydryl oxidase 1 (Homo sapiens) (O00391 whole entry, looked up): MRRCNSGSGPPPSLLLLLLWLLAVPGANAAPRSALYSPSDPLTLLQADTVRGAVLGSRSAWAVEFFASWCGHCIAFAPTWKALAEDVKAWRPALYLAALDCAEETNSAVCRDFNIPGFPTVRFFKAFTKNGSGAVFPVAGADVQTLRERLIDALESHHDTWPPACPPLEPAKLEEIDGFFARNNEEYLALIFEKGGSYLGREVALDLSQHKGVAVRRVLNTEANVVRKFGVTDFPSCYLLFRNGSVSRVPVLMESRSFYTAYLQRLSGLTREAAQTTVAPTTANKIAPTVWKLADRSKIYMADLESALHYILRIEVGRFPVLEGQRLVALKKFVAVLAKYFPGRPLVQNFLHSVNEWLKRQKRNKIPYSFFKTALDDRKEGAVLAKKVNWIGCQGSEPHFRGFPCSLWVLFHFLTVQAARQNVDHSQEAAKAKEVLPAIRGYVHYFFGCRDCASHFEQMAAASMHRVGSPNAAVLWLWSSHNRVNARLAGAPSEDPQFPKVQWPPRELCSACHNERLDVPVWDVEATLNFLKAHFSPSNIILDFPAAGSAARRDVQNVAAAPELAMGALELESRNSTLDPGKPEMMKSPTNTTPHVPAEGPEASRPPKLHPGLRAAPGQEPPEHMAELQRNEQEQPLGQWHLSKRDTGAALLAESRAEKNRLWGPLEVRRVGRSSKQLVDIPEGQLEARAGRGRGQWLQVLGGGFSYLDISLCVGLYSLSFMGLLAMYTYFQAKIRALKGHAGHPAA
What is called inhibition is the relative decrease from the control value, in per cent. As for `NC(=O)c1cc[n+](CC2=C(C(=O)O)N3C(=O)[C@@H](NC(=O)[C@@H](c4ccccc4)S(=O)(=O)[O-])[C@H]3SC2)cc1`, the inhibition is 14.6% (active). Under `COC(=O)[C@@H](N)Cc1ccc(O)c(O)c1` stands 48.2% (active); under `CN1C2CCCC1CC(NC(=O)c1nn(C)c3ccccc13)C2` (stereo not drawn), 8.4% (active); under `O=C(c1ccc(OCCCc2cnc[nH]2)cc1)C1CC1`, 8% (active).

As for `CN(C)CCOC(=O)COc1ccc(Cl)cc1`, the inhibition is 2.2% (active). Turning to `N=S(=O)([O-])Cc1noc2c1C=C[C+]=C2`, the inhibition is 9.3% (active). For `NCCS`, the inhibition is 28.5% (active).

For `N[C@@H](CCCC(=O)O)C(=O)O`, the inhibition was 16.9% (active). `N[C@@H](CC(=O)O)C(=O)O`: the inhibition is 20.6% (active). Then `CCOC(=O)N1CCN(/[N+]([O-])=N/Oc2ccc([N+](=O)[O-])cc2[N+](=O)[O-])CC1`, with 73.3% (active); and `Cc1nc2c(OCc3ccccc3)cccn2c1CC#N`, with 11.8% (active). Turning to `COc1ccccc1N1CCN(CCN(C(=O)c2ccc(F)cc2)c2ccccn2)CC1`, the inhibition is 27.6% (active). In the case of `NS(=O)(=O)c1cc2c(cc1Cl)NC=NS2(=O)=O`, the inhibition was 4.3% (active). On to `Cn1ncc(S(=O)(=O)Cc2ccccc2)c(Br)c1=O`, for which the inhibition was 11.5% (active). Consider `NCCCC(=O)O`, for which the inhibition is 25.9% (active).

As for `CCCn1c(=O)c(C)cn2nc(N)nc12`, the inhibition is 12.2% (active). For `Nc1nc2ccc(Cl)cc2c2nc(-c3ccco3)nn12`, the inhibition is 27.7% (active). On to `COc1cc2nc(N3CCN(C(=O)OCc4ccccc4)C(C(=O)NC(C)(C)C)C3)nc(N)c2cc1OC` (stereo not drawn), for which the inhibition is 0.6% (active). For the compound `C#CCN1C(C)=C(C(=O)OC)C(c2cccc([N+](=O)[O-])c2)C(C(=O)OCC)=C1C` (stereo not drawn), the inhibition was 7.8% (active). Under `CC(=O)/C=C1\C(=O)N(C)c2ccccc21` stands 4.3% (active); under `CC(C)(C)[C@]1(O)CCN2C[C@H]3c4ccccc4CCc4cccc(c43)[C@@H]2C1`, -3.5%; under `CC(N)C1CCC(C(=O)Nc2ccncc2)CC1` (stereo not drawn), 23% (active). Regarding `O=c1c2ccccc2nc2n1CCc1c-2[nH]c2ccccc12`, the inhibition is 5.7% (active).

For the compound `CC(=O)O[C@H]1C(=O)[C@@]2(C)C([C@H](OC(=O)c3ccccc3)[C@]3(O)C[C@H](OC(=O)[C@H](O)[C@@H](NC(=O)c4ccccc4)c4ccccc4)C(C)=C1C3(C)C)[C@]1(OC(C)=O)CO[C@@H]1C[C@@H]2O` (stereo partly drawn), the inhibition is -4.9%.

Take `NCCc1ccc(O)c(O)c1`: the inhibition is 61.7% (active). `CCCn1c(=O)c2[nH]c(-c3ccc(OCC(=O)NCCN)cc3)nc2n(CCC)c1=O`: the inhibition is -3.6%. As for `N[C@@H](Cc1ccc(F)cc1)C(=O)O`, the inhibition is -2.9%.

As for `CCCCCN(CCCCC)C(=O)C(CCC(=O)O)NC(=O)c1ccc(Cl)c(Cl)c1` (stereo not drawn), the inhibition is 13.5% (active). For the compound `Cc1cc(C(C)(C)C)c(O)c(C)c1CC1=NCCN1`, the inhibition was 11.2% (active). Then `c1ccc(C(NCCNC(c2ccccc2)c2ccccc2)c2ccccc2)cc1`, with 7.6% (active); and `NC[C@H]1O[C@@H](n2cnc3c(N)ncnc32)[C@H](O)[C@@H]1O`, with 16.1% (active); and `Nc1nc(Nc2ccccc2)nc2c1ncn2[C@@H]1O[C@H](CO)[C@H](O)C1O` (stereo partly drawn), with 8.8% (active). Turning to `O=c1onc2n1-c1cc(Br)ccc1OC2`, the inhibition was 5.7% (active). As for `CCC1(O)CC2CN(CCc3c([nH]c4ccccc34)[C@@](C(=O)OC)(c3cc4c(cc3OC)N(C=O)C3[C@]45CCN4CC=C[C@@](CC)([C@@H](OC(C)=O)[C@]3(O)C(=O)OC)[C@H]45)C2)C1` (stereo partly drawn), the inhibition is 2.9% (active). Take `Cc1cc2c(C(C)C)c(O)c(O)c(C=O)c2c(O)c1-c1c(C)cc2c(C(C)C)c(O)c(O)c(C=O)c2c1O`: the inhibition was 74.3% (active).

With `N=C(N)SCCc1cnc[nH]1`, the inhibition was -0.5%. Regarding `OCc1ccc(-c2nn(Cc3ccccc3)c3ccccc23)o1`, the inhibition was 0.6% (active).

Take `CC(C)ON([C@@H](C(=O)NO)C(C)C)S(=O)(=O)c1ccc(-c2ccccc2)cc1`: the inhibition is 8.1% (active).

For `NC(=O)c1cccc(N)c1`, the inhibition is 19% (active). Regarding `O=c1[nH]c(=O)n([C@H]2C[C@H](O)[C@@H](CO)O2)cc1Br`, the inhibition is 6.3% (active). Under `COc1ccccc1N1CCN(CCN(C(=O)C2CCCCC2)c2ccccn2)CC1` stands 40.4% (active); under `N#C/C(=C\c1ccc(O)c(O)c1)C(=O)c1ccc(O)c(O)c1`, 81.2% (active); under `O=C(O)C1=CC(=C(c2ccc(O)c(C(=O)O)c2)c2ccc(O)c(C(=O)O)c2)C=CC1=O`, 42.3% (active). Take `COc1cc(N)c(Cl)cc1C(=O)OCCN1CCCCC1`: the inhibition is -7.9%. Consider `Cc1ccc(C(=O)Nc2ccc(S(=O)(=O)[O-])c3c2C(S(=O)(=O)[O-])=[C+]C(S(=O)(=O)O)=[C+]3)cc1NC(=O)c1cccc(NC(=O)Nc2cccc(C(=O)Nc3cc(C(=O)Nc4ccc(S(=O)(=O)[O-])c5c4C(S(=O)(=O)[O-])=[C+]C(S(=O)(=O)O)=[C+]5)ccc3C)c2)c1`, for which the inhibition was 17.8% (active). Regarding `CN(C)CCC(c1ccc(Cl)cc1)c1ccccn1` (stereo not drawn), the inhibition is 6.9% (active). For `CCCCC/C=C\CC(O)/C=C/c1cccc(CC(O)CCCCO)n1` (stereo not drawn), the inhibition is -9.6%. Then `CCOC(=O)C1=C(C)NC(C)=C(C(=O)OC)C1c1cccc([N+](=O)[O-])c1` (stereo not drawn), with 14% (active). Consider `COc1cc2ncnc(Nc3cccc(Cl)c3)c2cc1OC`, for which the inhibition was 0.4% (active). For the compound `CC(C)NC[C@H](O)COc1cccc2ccccc12`, the inhibition is -5.6%. `CCCCN1CCC(n2c(=O)[nH]c3ccccc32)CC1`: the inhibition was 16.3% (active). Take `OCC1O[C@H]([S-])[C@@H](O)C(O)[C@@H]1O.[Au+]` (stereo partly drawn): the inhibition is 29.5% (active).

For the compound `CSC(=N)N`, the inhibition was 14.1% (active).

Turning to `CNc1ncnc2c1ncn2[C@@H]1O[C@H](CO)[C@H](O)C1O` (stereo partly drawn), the inhibition is 12% (active). Take `CSc1ccc(C(=O)c2[nH]c(=O)[nH]c2C)cc1`: the inhibition is -9%. Turning to `N[C@@H](Cc1cnc[nH]1)C(=O)O`, the inhibition was -5.8%. Then `Cc1ccc(Cl)c(Nc2ccccc2C(=O)O)c1Cl`, with 7.8% (active); and `CC(C)(C)NCC(O)COc1cccc2[nH]c(=O)[nH]c12` (stereo not drawn), with 14% (active); and `CCCCNc1ccc(C(=O)OCCN(C)C)cc1`, with 9.2% (active).

`Cc1cccc(C2CN(C)CCc3c2cc(O)c(O)c3Cl)c1` (stereo not drawn): the inhibition was 97.2% (active). Under `NC(=O)c1ccccc1` stands -9.9%; under `CC(C)(C=O)Cc1cc(C(C)(C)C)c(O)c(C(C)(C)C)c1`, 2.8% (active); under `Nc1ncnc2c1nc(Br)n2C1OC2COP(=O)(O)O[C@@H]2C1O` (stereo partly drawn), 4.7% (active). As to `NC(=NCc1ccccc1)NC(=O)c1nc(Cl)c(N)nc1N`, the inhibition is 3.9% (active).

Take `CNCC[C@H](Oc1ccc(C(F)(F)F)cc1)c1ccccc1`: the inhibition was 0.1% (active). Under `CCn1ccnc1CC1COc2ccccc2O1` (stereo not drawn) stands -2.8%; under `CC(N=C(NC#N)Nc1ccncc1)C(C)(C)C` (stereo not drawn), -10.9%.

Regarding `CC(C)(Oc1ccc(CCNC(=O)c2ccc(Cl)cc2)cc1)C(=O)O`, the inhibition is 5.4% (active). Consider `Cc1cccc(C(=O)NCN2CCN(c3ccccc3C#N)CC2)c1`, for which the inhibition was -17.3%. On to `C[C@H](NC(CCc1ccccc1)C(=O)O)C(=O)N1CCC[C@H]1C(=O)O` (stereo partly drawn), for which the inhibition was -5.7%.

For the compound `CN(C)[C@@H]1C(=O)C(C(N)=O)=C(O)[C@@]2(O)C(=O)C3=C(O)c4c(O)ccc(Cl)c4[C@@H](O)[C@H]3C[C@@H]12`, the inhibition is 49.5% (active). Take `CC(C)C[C@H](NC(=O)[C@H](O)[C@H](N)Cc1ccccc1)C(=O)O`: the inhibition was -3.8%.

Consider `Brc1ccc([C@H]2CN3CCSC3=N2)cc1`, for which the inhibition was 18.2% (active). On to `Nc1ncnc2c1ncn2[C@@H]1O[C@H](COP(=O)(O)CP(=O)(O)OP(=O)(O)O)[C@H](O)C1O` (stereo partly drawn), for which the inhibition is 13.7% (active). Then `CC(=O)N1CCN(c2ccc(OC[C@H]3CO[C@](Cn4ccnc4)(c4ccc(Cl)cc4Cl)O3)cc2)CC1`, with 56.3% (active). Consider `Nc1ncn([C@@H]2O[C@H](CO)[C@H](O)C2O)c(=O)n1` (stereo partly drawn), for which the inhibition is 21.3% (active). As for `CCNc1nc2c(ncn2[C@H]2C[C@H](O)[C@@H](CO)O2)c(=O)[nH]1`, the inhibition is -2.5%. Under `O=C(NCCN1CCOCC1)c1ccc(Cl)cc1` stands 5.4% (active).

Consider `C=C/C(C)=C/[C@@]1(C)SC(=O)C(C)=C1O`, for which the inhibition was 13.4% (active). With `NCCCNCCCCNCCCN`, the inhibition was 19.3% (active). Consider `COc1cc(C(O)CO)ccc1O` (stereo not drawn), for which the inhibition is 13.7% (active). Consider `Oc1cc2c(c(Cl)c1O)CCNCC2c1ccccc1` (stereo not drawn), for which the inhibition was 93.6% (active).

For the compound `O=C1O/C(=C/Br)CCC1c1cccc2ccccc12` (stereo not drawn), the inhibition was -10.8%. For the compound `COC(=O)C(C)(N)Cc1ccc(O)cc1` (stereo not drawn), the inhibition was 2.3% (active). Take `NCCSSCCN`: the inhibition is 47.5% (active). Take `COc1cccc(C(=O)NCCN2CCN(c3ccc(Cl)cc3)CC2)c1`: the inhibition was 45.7% (active). `O=C(/C=C/c1ccc(O)c(O)c1)OCCc1ccccc1`: the inhibition was 98.9% (active). Then `COC(=O)C1=CO[C@@H](O)[C@@H]2C(CO)=CC[C@H]12`, with 16.3% (active); and `C[C@]12C[C@H](O)[C@H]3[C@@H](CCC4=CC(=O)CC[C@@]43C)[C@@H]1CC[C@@H]2C(=O)CO`, with 9.4% (active). As to `CO/N=C(\C(=O)N[C@@H]1C(=O)N2C(C(=O)O)=C(COC(C)=O)CS[C@H]12)c1csc(N)n1`, the inhibition was 26.2% (active). Turning to `NCCCCN`, the inhibition was 14.6% (active). For `O=C1NC(=O)/C(=C/c2ccc3c(c2)OC(F)(F)O3)S1`, the inhibition is 21.2% (active). `CN1CCN2c3ccccc3Cc3ccccc3C2C1` (stereo not drawn): the inhibition was 9.7% (active).
